Consider 43 compounds from article PMC4336329 (PLoS ONE, 2015).

SMILES strings stand for the structures. Hit rate of the full screen: of about 310,000 compounds, about 14,000 (4.5%) showed an effect of 50% or more. Effects have a minus sign here. Only a selection was taken, and strong results are over-represented in it overall.
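Further: peak tail current of the secondary pulse compared with the same well before compound.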

Sequence of human ether-à-go-go-related gene (hERG) potassium channel (Q12809 whole entry, looked up): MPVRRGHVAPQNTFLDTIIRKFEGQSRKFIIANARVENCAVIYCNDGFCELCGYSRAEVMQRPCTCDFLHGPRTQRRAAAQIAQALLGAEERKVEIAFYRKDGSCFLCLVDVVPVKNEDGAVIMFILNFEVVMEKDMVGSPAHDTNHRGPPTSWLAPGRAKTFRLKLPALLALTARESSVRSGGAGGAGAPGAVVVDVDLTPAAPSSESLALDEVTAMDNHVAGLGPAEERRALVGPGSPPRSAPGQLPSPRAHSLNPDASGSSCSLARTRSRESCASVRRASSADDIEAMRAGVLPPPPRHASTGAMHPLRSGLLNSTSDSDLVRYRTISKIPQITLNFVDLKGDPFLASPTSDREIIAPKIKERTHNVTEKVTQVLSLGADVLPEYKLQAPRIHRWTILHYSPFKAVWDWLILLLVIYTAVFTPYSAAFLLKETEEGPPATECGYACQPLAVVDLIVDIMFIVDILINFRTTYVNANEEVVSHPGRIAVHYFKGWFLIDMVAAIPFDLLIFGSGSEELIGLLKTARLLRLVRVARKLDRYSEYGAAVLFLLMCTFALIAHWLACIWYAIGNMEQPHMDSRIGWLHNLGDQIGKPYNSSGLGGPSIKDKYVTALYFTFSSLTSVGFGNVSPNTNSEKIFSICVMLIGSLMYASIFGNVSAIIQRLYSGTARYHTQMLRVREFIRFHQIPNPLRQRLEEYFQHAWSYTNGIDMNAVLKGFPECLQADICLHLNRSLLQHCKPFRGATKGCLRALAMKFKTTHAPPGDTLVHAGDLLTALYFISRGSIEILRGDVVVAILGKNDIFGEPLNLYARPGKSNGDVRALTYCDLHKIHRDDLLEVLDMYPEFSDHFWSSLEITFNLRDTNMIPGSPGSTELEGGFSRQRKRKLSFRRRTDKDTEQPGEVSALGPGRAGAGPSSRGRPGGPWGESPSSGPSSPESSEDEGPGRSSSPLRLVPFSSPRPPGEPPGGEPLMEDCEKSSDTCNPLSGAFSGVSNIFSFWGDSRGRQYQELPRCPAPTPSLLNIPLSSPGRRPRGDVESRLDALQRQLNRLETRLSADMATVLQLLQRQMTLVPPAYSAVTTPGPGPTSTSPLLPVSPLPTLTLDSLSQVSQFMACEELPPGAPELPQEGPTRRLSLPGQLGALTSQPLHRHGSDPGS

The assay concerns the target human ether-à-go-go-related gene (hERG) potassium channel (human, UniProt Q12809). As to the kind of experiment: primary screen, population patch clamp on CHO cells stably expressing hERG; higher = less effect of the substance.
Regarding `Cc1nn(C(C)C)c(C)c1CN1CCCC(C(=O)c2cccc(OC(C)C)c2)C1` (stereo not shown), the “hERG current change (%, negative = inhibition) at 10uM” value is listed as -39.6%. Take `CN(Cc1ccccc1)C(=S)NC(=O)c1cccs1`: the “hERG current change (%, negative = inhibition) at 10uM” value worked out at 8.32%.

With `O[C@@H]1CCCN2CCc3c([nH]c4ccccc34)[C@H]12`, the “hERG current change (%, negative = inhibition) at 10uM” value is reported as 10.9%. Then `C=CCc1c(C)nc(SC(C)C)[nH]c1=O`, with -2.85%; and `CCC(C)N(C)Cc1cccc(C2(O)CCN(S(=O)(=O)c3ccc(F)cc3)CC2)c1` (stereo not shown), with -69.3%; and `CCCCCOC(=O)c1ccccc1C(=O)O`, with 16.1%. On to `COc1ccc(CNC(=O)COC(=O)c2n[nH]c3ccccc23)cc1`, for which the “hERG current change (%, negative = inhibition) at 10uM” value is reported as 7.27%. Turning to `CS(=O)(=O)c1ccc(N2CCN(c3ccccn3)CC2)c([N+](=O)[O-])c1`, the “hERG current change (%, negative = inhibition) at 10uM” value was -55%. The same measure for `COc1cc(Cl)c(C)cc1NC(=O)CN1CCCCCC1`: -0.067%; for `O=C(NCc1cccnc1)c1cccc2c1C(=O)N(C1CCCCC1)C2`: -15.3%; for `c1cnc2ccc(C(c3nnnn3C3CCCCC3)N3CCN4CCCC4C3)cc2c1` (stereo not shown): -109%. Then `O=C(CN(C(=O)c1ccccc1Cl)N1C(=O)CCCC1=O)c1ccc(Cl)cc1`, with 7.29%. `Fc1ccc(N2CCN(Cc3c[nH]c4ccccc34)CC2)cc1`: the “hERG current change (%, negative = inhibition) at 10uM” value was -68.3%. For the compound `Cc1ccc(NS(=O)(=O)c2cc([N+](=O)[O-])ccc2NNC(=S)Nc2cc(C)ccc2C)c(C)c1`, the “hERG current change (%, negative = inhibition) at 10uM” value is given as -0.00412%. Regarding `COc1ccc(CC(C)NCCc2ccc(OC)c(OC)c2)cc1` (stereo not shown), the “hERG current change (%, negative = inhibition) at 10uM” value is listed as -60.3%. Then `Cn1c(CNc2ccccn2)c(C#N)c2ccccc21`, with -6.94%.

As to `O=C(NCC(=O)N1CCC2(CC1)NCCc1[nH]cnc12)c1cccc(Cl)c1`, the “hERG current change (%, negative = inhibition) at 10uM” value worked out at 12.5%. Then `CC(=O)N1CCN(C(=O)CCc2nc3ccccc3c(=O)[nH]2)CC1`, with 2.7%. With `CC[n+]1ccccc1/C=C1\Sc2ccc(C)cc2N1C.[I-]`, the “hERG current change (%, negative = inhibition) at 10uM” value is listed as -62.5%. Then `O=[N+]([O-])c1cc(/C=N/n2cnnc2)ccc1N1CCCC1`, with -38.7%; and `COc1ccc(-c2noc(CCC(N)=O)n2)cc1OC`, with 3.66%; and `CCC1(C)Cc2ccccc2-c2nc(NCCCO)n(-c3ccccc3)c(=O)c21` (stereo not shown), with -48.6%. The same measure for `Cc1ccc(C)c(-n2cc(CNCCCn3cccn3)c(-c3ccccc3)n2)c1`: -64.9%.

In the case of `Cn1nc(-c2ccccc2)c2nc3ccccc3nc21`, the “hERG current change (%, negative = inhibition) at 10uM” value is -5.31%. The same measure for `O=c1c(C=NCC2CCCO2)c(-c2ccccc2)[nH]n1-c1ccc([N+](=O)[O-])cc1` (stereo not shown): 7.58%; for `CCSc1nnc(CNc2ccc(F)cc2)n1CC1CCCO1` (stereo not shown): -15.1%. As for `Cc1cn(-c2ccc(Br)cc2)[nH]c1=O`, the “hERG current change (%, negative = inhibition) at 10uM” value is listed as 8.3%. As for `COc1ccc(C(=O)Nc2ccc(CN3CCOCC3)cc2)cc1`, the “hERG current change (%, negative = inhibition) at 10uM” value was -1.82%. Consider `CCN1/C(=C/C(=O)c2ccco2)Sc2ccccc21`, for which the “hERG current change (%, negative = inhibition) at 10uM” value is on record as 8.09%. Then `CN1CCc2c(sc3c2C(=O)NC(/C=C\c2ccccc2)N3)C1` (stereo not shown), with -58.6%; and `O=C(Cc1coc(-c2ccc(F)cc2)n1)Nc1ccccc1`, with -15.4%. Regarding `CC12CN(C(=O)c3cccc([N+](=O)[O-])c3)C3(C#N)CC1CCC23C` (stereo not shown), the “hERG current change (%, negative = inhibition) at 10uM” value was 5.65%. Then `COc1ccc(NC(=O)c2ccc(S(=O)(=O)N3CCOCC3)o2)cc1`, with 0.458%; and `Cc1cccc(CN(C(=S)Nc2c(C)cccc2C)c2cccnc2)c1`, with -9.13%; and `CCCCNC(=O)c1ccc2c(c1)ncn2C1CCCC1`, with -16.7%.

`C=CCn1c(=N)c(S(=O)(=O)c2ccc(C)c(C)c2)cc2c(=O)n3ccccc3nc21`: the “hERG current change (%, negative = inhibition) at 10uM” value was 14.3%. The same measure for `CCCC[C@@H]1C[C@H]1[C@@H](NC(=O)c1cccs1)c1ccc(Cl)cc1`: -9.44%.

`Cc1ccc(CNC(=O)c2ccc(N3CCc4ccccc43)c([N+](=O)[O-])c2)cc1`: the “hERG current change (%, negative = inhibition) at 10uM” value is 3.31%.

For the compound `Cc1c(C#N)c2ccccc2n1CC(=O)NCCc1c[nH]c2ccccc12`, the “hERG current change (%, negative = inhibition) at 10uM” value was -2.5%. Then `CC1CCC(NS(=O)(=O)c2ccc(N3CCCC3=O)cc2)CC1` (stereo not shown), with 1.51%; and `Cc1cc(NC(=O)CN2CCCC(C)C2)no1.O=C(O)C(=O)O` (stereo not shown), with 10.7%; and `Cc1cccc(CCN2C(Nc3ccccc3)=NC[C@@H]2CC(C)C)c1`, with -67.5%.

For the compound `Cl.ClCCN1CCN(c2ccnc3cc(Cl)ccc23)CC1`, the “hERG current change (%, negative = inhibition) at 10uM” value was -20.8%.
